Screening results deposited in PubChem by National Center for Advancing Translational Sciences (NCATS).
Most compounds without a hit are left out; they make up all but 21% or so of the library.
Shiga toxin inh = inhibitors of Shiga toxin in Vero cells. AID 2315. Vero cells, Shiga toxin protein synthesis inhibition reporter. hit rate 9.2% among 290,000. inhibition, % at 38.7 µM; in the data active means inhibition mostly above about 28%, no sharp cut-off; inactive means mostly below about 43%; further: 0% is about no effect
CHX counter = counter-screen hit for Shiga toxin inhibitors, cycloheximide; hit rate 12% among 300,000; max response, %; AID 2314; cell reporter, cycloheximide protein synthesis inhibition counterscreen; in the data active means max response mostly above about 13%, no sharp cut-off; inactive means mostly below about 14%; further: read at 38.3 µM for the half of the compounds with a filed dose; 0% is about no effect
AMA1-RON2 inh = disrupts binding of P. falciparum AMA1 to RON2. hit rate 0.2% among 360,000. AID 720542. AlphaScreen AMA1-biotinylated RON2 peptide binding. Potency, µM (top dose mostly 58.2 µM), for inactives: at the top dose activity change, negative = inhibition, usual class: inhibitors;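 further: potency means the concentration at half of the fitted maximal effect; 0% = vehicle wells and -100% = peptide control; nearly all actives have a fitted effect of over 45% in size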
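AMA1 (3D7) with his tag at 25 nM final met compounds first, then biotinylated RON2 peptide at 25 nM; detection used donor plus acceptor beads, 10 µg/mL apiece, read by AlphaScreen after 30 min at room temperature.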
HCV inh = inhibitors of hepatitis C virus infection. Huh7.5.1 HCVcc-Cre infection, luciferase reporter, 44 h. Potency, µM (top dose mostly 41.8 µM), inactives show at the top dose activity change, negative = inhibition, actives largely listed as inhibitors. hit rate 3.4% among 340,000. AID 651820; further: potency means the concentration at half of the fitted maximal effect; on the % scale 0 is the no-effect control and ±100 the full control effect
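Compounds are dispensed onto cells plated 4 h earlier at 1,000 per well, with HCVcc-Cre virus (about 0.5 moi) added next. Following 44 h of culture, luminescent signal is measured for 15 sec after 15 min with substrate at room temperature.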
Pf growth 96h = P. falciparum growth inhibition at 96 hours; P. falciparum luciferase reporter growth, 96 h; AID 504834; Potency, µM (titrated, usually from 28.7 µM), for inactives: top-dose activity change, negative = inhibition, actives largely listed as inhibitors; hit rate 6.9% among 320,000; further: potency means the concentration at half of the fitted maximal effect; on the % scale 0 is the no-effect control and ±100 the full control effect
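Two parasite generations (96 h, 37 C, 5% CO2) of compound exposure in infected erythrocytes (0.05% parasitemia, 2% hematocrit). Luciferase-reporter P. falciparum; decreased luminescence indicates inhibited growth, aimed at apicoplast-acting delayed death.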
Pf growth 48h = inhibits P. falciparum growth in the first generation, 48 h; P. falciparum luciferase growth in erythrocytes, 48 h; Potency, µM (series often up to 28.7 µM), for the others: top-dose activity change, negative = inhibition, actives largely listed as inhibitors; hit rate 5.9% among 310,000; further: potency means the concentration at half of the fitted maximal effect; on the % scale 0 is the no-effect control and ±100 the full control effect
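In quantitative HTS format, infected erythrocytes bearing luciferase-reporter parasites were treated for a single generation at 37 C. Luminescence after adding detection reagent served as the growth measure.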
* marks the source's active call; other numbers are inactive results; i = inactive; ? = inconclusive; . = no result shown; [ ] = another dose, or the depositor's remark. Unless noted, the call rests on the fitted dose curve; in most records, active means well fitted curve in the direction sought with a large enough effect; inconclusive means small, poorly fitted or top-dose-only effect, or another doubt; inactive means no such curve, though single readings can be large; an effect the other way counts as inactive or inconclusive.

SMILES | Shiga toxin inh | CHX counter | AMA1-RON2 inh | HCV inh | Pf growth 96h | Pf growth 48h
COc1ccc(-c2nnc(SCc3nc4ccccc4s3)n2C(C)C)cc1 | 86* | 28* | -7% | ? | . | ?
O=C(Cc1ccccc1)N1CCN(Cc2ccccc2Cl)CC1 | -5 | -2 | 6% | 4% | 4.1µM* | 9%[0.00184 µM]
CCc1ccc(/C=N/n2c(C)cc(C)c(C#N)c2=O)cc1 | 13 | 10 | -10% | 1% | 1.7µM* | 9.3µM*
C=CCn1nc(C(=O)Nc2ccc(OC)cc2)cc1-c1sc(NC(=O)c2ccccc2)nc1C | . | . | -20% | . | . | .
Cc1nc(SCc2cccc(F)c2)c2oc3ccccc3c2n1 | -5 | 6 | 24% | -11% | ? | 10µM*
C[C@H](c1ccccc1)N1C[C@H](COCc2ccccc2)Oc2cc(N3CC[C@@H](O)C3)ccc2S1(=O)=O | . | . | -13% | . | . | .
O=C(NCc1ccccc1Cl)c1csc([C@@H]2C[C@H](O)[C@@H](CO)O2)n1 | . | . | -4% | . | . | .
CCN(CC(=O)Nc1cc(Cl)ccc1C)C(=O)CCOc1ccccc1C | -6 | -2 | 7% | -7% | -24% | ?
Cc1cccc(C)c1NC(=O)c1cnccn1 | 1 | -1 | 18% | 18% | ? | 2%
Cc1ccc2c(c1)nnn2C1CCN(C(=O)c2ccccc2F)CC1 | 36 | 1 | 6% | 4% | 26% | 0%
CC(C)(CCC(=S)N1CCOCC1)C1CCCCC1 | 24 | 25* | 4% | 4% | 8% | 74%
COc1ccc(C(=O)Nc2ccc(NC(=O)Cc3ccccc3)cn2)cc1 | 31 | 20* | 12% | -10% | ? | -3%
O=C(Nc1ccc(Oc2cccnc2)cc1)C1CCN(Cc2cccc(Cl)c2)CC1 | -7 | 9 | 0% | ? | -7% | ?
CN1CCN(c2ccc([N+](=O)[O-])c(-n3nc(-c4ccccc4)c4ccccc4c3=O)c2)CC1 | -18 | 2 | -17% | 4.5µM* | 8.3µM* | ?
COc1ccc(-c2ccc3cc(C(=O)O)ccc3c2)cc1C12CC3CC(CC(C3)C1)C2 | . | . | . | . | -3% | 11%
CC(=O)c1cccc(NC(=O)c2cc3nc(C)cc(C)n3n2)c1 | 53* | 27* | -6% | ? | . | 148%
COc1ccc(CN2CC3CC(C2)c2cccc(=O)n2C3)cc1OC (centres undefined) | -2 | -3 | 0% | 2% | ? | 2%
COc1cccc(/C=C/C(=O)c2ccc(C)c([N+](=O)[O-])c2)c1 | 12 | 5 | -5% | 36% | -3% | -3%
COC(=O)c1cc(CN2CCN(c3ccccc3)CC2)ccc1O | . | -3 | -11% | 2% | ? | 15%
Cc1ccc(NC(=O)CCN2C(=O)NC(C)(C)C2=O)cc1F | . | . | 2% | -22% | 16% | -22%
O=c1[nH]cc(C(F)(F)F)cc1NS(=O)(=O)c1ccccc1[N+](=O)[O-] | -11 | -3 | 12% | 10% | -14% | ?
COc1cc2c(cc1NC(=O)c1ccccc1F)CCCC2 | 93* | 50* | 26% | ? | 34% | 88%
Cc1ccc(C(=O)CSc2nnc(C3CC3)n2C2CC2)s1 | . | . | 0% | 14% | 76% | 246%
COC(=O)C1=C(C)NC2=C(C(=O)CCC2)C1c1cn(Cc2ccc(Br)cc2)nc1-c1ccccc1 (centres undefined) | -4 | -4 | 0% | ? | 13µM* | 8.3µM*
CSCCC(NS(=O)(=O)c1cccc(C(F)(F)F)c1)C(=O)Nc1ccccc1N1CCCC1 (centres undefined) | . | . | 9% | -14% | 15µM* | ?
SMILES | Shiga toxin inh | CHX counter | AMA1-RON2 inh | HCV inh | Pf growth 96h | Pf growth 48h
O=C(CN1C(=O)NC2(CCCCCCC2)C1=O)Nc1ccc(Br)cc1 | . | . | -4% | 32µM* | 12% | -2%
COc1ccc(-c2cc3nc4n(c(=O)c3s2)CCC4)cc1 | 91* | 33* | 1% | -7% | ? | 36%
CCCn1c(SCC(=O)N2CCCCC2)nnc1C(C)C | 43* | 15* | 24% | 1% | 13% | 14%
CC1CC(C)CN(C(C(=O)NC2CCCCC2)c2cc3ccccc3o2)C1 (centres undefined) | . | . | 0% | . | . | .
Cc1nc2ccccc2c2oc(C(=O)N3CCN(c4ccc([N+](=O)[O-])cc4)CC3)cc12 | -2 | -4 | 18% | -18% | 22% | 5%
NS(=O)(=O)c1ccc(CCNC(=O)CNC(=O)c2ccc(Br)o2)cc1 | . | . | 3% | -2% | -8% | -17%
Cc1cc(C)c2[nH]c(=O)c(C(c3nnnn3CC3CCCO3)N3CCC(C)CC3)cc2c1 (centres undefined) | -20 | 7 | 19% | -20% | 0% | ?
COc1cccc(C(=O)NCc2ccco2)c1 | -2 | 1 | 0% | 6% | 10µM* | 0%
COC(=O)c1ccccc1NC(=O)CSc1nc2ccsc2c(=O)n1CCCCC(=O)O | . | . | 1% | . | . | .
Cc1ccnc(NC(=O)CCC2CCCCC2)c1 | 126* | 42* | -8% | 17% | . | -13%
O=C1C2C(c3ccccc3)CC=CC2C(c2ccc(C(F)(F)F)cc2)N1Cc1ccccc1 (centres undefined) | -4 | 1 | . | . | . | .
CC(=O)O[C@@H]1C[C@H]2C(C)(C)C(=O)C=C[C@]2(C)[C@H]2CC[C@@]3(C)[C@H](c4ccoc4)OC(=O)[C@H]4O[C@]43[C@@]21C | 30 | 2 | -20% | ? | 3.3µM* | 1.7µM*
O=C(O)c1cnc(-c2ccccc2)nc1Oc1ccccc1 | -16 | -11 | 13% | 3.5µM* | 27% | 4%
O=c1c(=NNc2ccccc2Cl)c(=O)c2ccccc12 | 83* | 41* | -18% | 12% | 74% | 364%
O=C(Nc1ccc2c(c1)OCO2)c1cncc(Br)c1 | 66* | 32* | -2% | 8% | ? | 210%
CC(=O)NCC(c1cccs1)S(=O)(=O)c1ccc(F)cc1 (centres undefined) | 14 | 3 | 13% | 25% | ? | 3%
C=C(C)CN=c1scc(C)n1/N=C/c1ccco1 | 10 | 2 | -9% | ? | ? | 6%
Cc1nc(CNC(=O)c2cc(COc3ccc(F)cc3Cl)on2)cs1 | 10 | 8 | -2% | -12% | ? | 37%
O=C(CN(Cc1ccccc1)C(=O)CCl)c1cccc(Br)c1 | . | . | -1% | ? | ? | ?
C=CCOc1ccc(C[C@H](N)C(=O)NC[C@H]2O[C@@H](n3cc(C)c(=O)[nH]c3=O)C[C@@H]2O)cc1 | . | . | 5% | . | . | .
CNc1ncnc2c1ncn2[C@H]1CN(Cc2cccs2)C[C@@H](CO)O1 | . | . | -1% | . | . | .
